Assay results published in PubChem BioAssay (NCATS).
Results filed as inconclusive are left out. Entries that show only a call come without a potency. Calls of active or inactive are those of the source. Calls follow the shape of the dose curve; as a rule, active = well fitted inhibition curve with a large enough effect; inconclusive = small, poorly fitted or top-dose-only effect; inactive = no such curve, though single readings can be large or run the other way.
Potency is read from the fitted curve at half-maximal effect.

Assay: qHTS to identify inhibitors of the type 1 interferon - major histocompatibility complex class I in skeletal muscle: primary screen against the NCATS Mechanism Interrogation Plate v5.0 (MIPE) Libary (AID 1347411); also: nearly all actives have a fitted effect of over 65% in size
Conditions: iHSKM cells + IFN-b, HiBiT-tagged MHC-I luminescence, 24 h; series mostly up to 45.8 µM
Excerpt: Assay Submitter (PI): Travis B. Kinder Ph.D. & James Inglese Ph.D.
Assay Development and Screening Technology Laboratory (ADST)
National Center for Advancing Translational Sciences (NCATS), Rockville, MD
National Institute of Health (NIH), Bethesda, Maryland
Idiopathic inflammatory myopathies, collectively referred to as myositis, are a group of rare autoimmune diseases characterized by skeletal muscle inflammation, weakness, and usually accompanied by systemic pathologies of the skin, lungs, or vasculature. Current immunosuppressive therapies and glucocorticoids are often not curative and are accompanied by harsh side effects, especially in children with juvenile myositis. We initiated a drug repurposing and development program to identify more targeted, less toxic therapeutics to treat myositis. Although its cause is not known, muscle from a subset of patients have an abundance of the inflammatory type 1 interferon (IFN) and a down-stream product major histocompatibility complex class I (MHC class I), which are both thought to contribute to damage and weakness. We conducted quantitative high throughput screening on 6,576 compounds (4,679 unique) through a series of cell-based assays to identify those that inhibit the IFN-stimulated expression of MHC class I in muscle precursor cells (myoblasts). The compound identification and evaluation strategy utilized a primary screen with reporter-tagged MHC class I in genome-engineered myoblasts, ATP content counter screen for viability, HLA-ABC immunofluorescence secondary screen, and HLA-B RT-qPCR tertiary screen.
The primary screen utilized CRISPR/Cas9 genome-engineering of immortalized human myoblasts, C25cl48, where a pro-luminescent reporter HiBit was fused to the C-terminus of endogenous MHC class I allele HLA-B*08:01 (HLA-B HiBit myoblasts). HiBit is an 11 amino acid fragment of NanoLuc luminescent reporter (Promega Corporation), and when complexed to the larger LgBit fragment, the reconstituted enzyme produces light in the presence of furimazine substrate (Schwinn et al., 2018). Briefly, HLA-B HiBit myoblasts were plated into 1536-well plates, treated with 4.0 ng/ml human IFN-beta and 2,480 compounds from the NCATS Mechanism Interrogation Plate v5.0 (MIPE5.0) in an 11-point, 1:3 titration with a high final concentration of 46 uM. After 24 hrs of treatment, cells were assayed by Nano-Glo HiBiT Lytic Detection System (Promega) and luminescence measured by a ViewLux 1430 Ultra HTS (Perkin Elmer).
Schwinn MK, Machleidt T, Zimmerman K, Eggers CT, Dixon AS, Hurst R, Hall MP, Encell LP, Binkowski BF, Wood K V. 2018. CRISPR-Mediated Tagging of Endogenous Proteins with a Luminescent Peptide. ACS Chem Biol 13:467-474. doi:10.1021/acschembio.7b00549
PROTOCOL TABLE (as described by Inglese et al., 2007)
SEQUENCE No. (e.g., 1, 2, 3, etc.); […] (e.g., Cells, Incubation, Reagent, etc.); VALUE; DESCRIPTION
1a; Cells; 5 uL; Use a Multidrop Combi (Thermo Scientific) to seed 300 cells/well into 24 Greiner 1536 well white/solid bottom, high base, TC plates in 5 ul/well of iHSKM growth medium (GM) without dexamethasone into columns 1+2. Add metal lids with gas-exchange holes
1b; Cells; 5 uL; Use a Multidrop Combi (Thermo Scientific) to seed 300 cells/well into 24 Greiner 1536 well white/solid bottom, high base, TC plates in 5 ul/well of iHSKM GM without dexamethasone + 4 ng/ml IFN-b into columns 3 - 48. Add metal lids with gas-exchange holes
2; Incubate; 1 hr; Incubate at 37 C, 5% CO2, 95% RH
3; Compounds; 23 nl; Use Pin Tool (Wako) to transfer DMSO control, ruxolitinib IFN-b inhibitor control [High Concentration = 80 uM final, 16-pt, 1:2 in duplicate], and library compounds in DMSO
4; Incubate; 24 hrs; Incubate at 37 C, 5% CO2, 95% RH
5; Dispense; 2.5 ul; Use BioRAPTR FRD (Beckman Coulter) to add HiBit lytic reagent
6; Incubate; 10 min; Incubate in the dark at ambient temperature for lysis
7; Detector; 5 sec; Measure luminescence with ViewLux 1430 Ultra HTS (Perkin Elmer). […]
With `CC1(C)O[C@@H]2C[C@H]3[C@@H]4CCC5=CC(=O)C=C[C@]5(C)[C@@]4(F)[C@@H](O)C[C@]3(C)[C@]2(C(=O)CO)O1` the Potency was “inactive”. With `CN1CC(=O)N2[C@H](c3ccc4c(c3)OCO4)c3[nH]c4ccccc4c3C[C@@H]2C1=O` the Potency was “inactive”. With `CC(C)N(CCC(=O)c1ccc2ccccc2c1)Cc1ccccc1` the Potency was 5.87 µM (active). In the case of `C[C@H]1C[C@H]2[C@@H]3CCC4=CC(=O)C=C[C@]4(C)[C@H]3C(=O)C[C@]2(C)[C@@]1(O)C(=O)CO`, the Potency was “inactive”. With `CCCCCCOC(=O)NC(=N)c1ccc(NCc2nc3cc(C(=O)N(CCC(=O)OCC)c4ccccn4)ccc3n2C)cc1` the Potency was “inactive”. For `O=C(Nc1ccc(S(=O)(=O)N2CCOCC2)cc1)c1cc(Cl)ccc1NS(=O)(=O)c1ccc(Cl)s1`, the Potency was “inactive”. In the case of `O=[N+]([O-])c1cncn1CCN1CCOCC1`, the Potency was “inactive”. With `O=C(O)[C@H](O)[C@@H](O)[C@H](O[C@@H]1O[C@H](CO)[C@H](O)[C@H](O)[C@H]1O)[C@H](O)CO` the Potency was “inactive”. In the case of `O=C1NC(=O)/C(=C/c2ccc3c(c2)OC(F)(F)O3)S1`, the Potency was “inactive”. With `O=C(O)C(=O)Nc1cccc(-c2nn[nH]n2)c1` the Potency was “inactive”. With `CN1CCCN=C1/C=C/c1cccs1` the Potency was “inactive”. For `CC1(C)O[C@@H]2C[C@H]3[C@@H]4C[C@H](F)C5=CC(=O)C=C[C@]5(C)[C@@]4(F)[C@@H](O)C[C@]3(C)[C@]2(C(=O)CO)O1`, the Potency was “inactive”. With `CC1c2ccccc2CN1NC(=O)c1ccc(Cl)c(S(N)(=O)=O)c1` (stereo not given) the Potency was “inactive”. In the case of `CNC[C@H](O)[C@@H](O)[C@H](O)[C@H](O)CO`, the Potency was “inactive”. In the case of `CCC1=C[C@@H]2CN(C1)Cc1c([nH]c3ccccc13)[C@@](C(=O)OC)(c1cc3c(cc1OC)N(C)[C@H]1[C@@](O)(C(=O)OC)[C@H](OC(C)=O)[C@]4(CC)C=CCN5CC[C@]31[C@@H]54)C2`, the Potency was “inactive”.
